From the supplement of paper PMC11001985
A number with no mark means an inactive call.

compound: C#CCNC(=O)CCSSCCC(=O)NCCc1ccc(C=O)c(C=O)c1; test: lysine labeling ratio R10:1 (500 µM / 50 µM probe), SILAC-ABPP in living cells; higher = lower intrinsic lysine reactivity toward the probe, active = 2 or less; conditions: HeLa; probe concentrations 500 vs 50 µM
Summary of the method: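 With forward and reverse label swaps, light and heavy SILAC HeLa cells, alive and in PBS at room temperature, were exposed to either 500 µM or 50 µM of an alkyne-tagged lysine probe bearing a disulfide link. After mixing, lysates were clicked to biotin-azide, cut with trypsin, pulled down on neutravidin, freed with DTT, alkylated and analysed on a TIMS-TOF Pro by LC-MS/MS. The per-lysine value R is the median over forward and reverse replicates of the filtered median high-probe/low-probe MS1 peptide ratio. It is capped at 20.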

UniProt P35579, sequence (P35579 whole entry): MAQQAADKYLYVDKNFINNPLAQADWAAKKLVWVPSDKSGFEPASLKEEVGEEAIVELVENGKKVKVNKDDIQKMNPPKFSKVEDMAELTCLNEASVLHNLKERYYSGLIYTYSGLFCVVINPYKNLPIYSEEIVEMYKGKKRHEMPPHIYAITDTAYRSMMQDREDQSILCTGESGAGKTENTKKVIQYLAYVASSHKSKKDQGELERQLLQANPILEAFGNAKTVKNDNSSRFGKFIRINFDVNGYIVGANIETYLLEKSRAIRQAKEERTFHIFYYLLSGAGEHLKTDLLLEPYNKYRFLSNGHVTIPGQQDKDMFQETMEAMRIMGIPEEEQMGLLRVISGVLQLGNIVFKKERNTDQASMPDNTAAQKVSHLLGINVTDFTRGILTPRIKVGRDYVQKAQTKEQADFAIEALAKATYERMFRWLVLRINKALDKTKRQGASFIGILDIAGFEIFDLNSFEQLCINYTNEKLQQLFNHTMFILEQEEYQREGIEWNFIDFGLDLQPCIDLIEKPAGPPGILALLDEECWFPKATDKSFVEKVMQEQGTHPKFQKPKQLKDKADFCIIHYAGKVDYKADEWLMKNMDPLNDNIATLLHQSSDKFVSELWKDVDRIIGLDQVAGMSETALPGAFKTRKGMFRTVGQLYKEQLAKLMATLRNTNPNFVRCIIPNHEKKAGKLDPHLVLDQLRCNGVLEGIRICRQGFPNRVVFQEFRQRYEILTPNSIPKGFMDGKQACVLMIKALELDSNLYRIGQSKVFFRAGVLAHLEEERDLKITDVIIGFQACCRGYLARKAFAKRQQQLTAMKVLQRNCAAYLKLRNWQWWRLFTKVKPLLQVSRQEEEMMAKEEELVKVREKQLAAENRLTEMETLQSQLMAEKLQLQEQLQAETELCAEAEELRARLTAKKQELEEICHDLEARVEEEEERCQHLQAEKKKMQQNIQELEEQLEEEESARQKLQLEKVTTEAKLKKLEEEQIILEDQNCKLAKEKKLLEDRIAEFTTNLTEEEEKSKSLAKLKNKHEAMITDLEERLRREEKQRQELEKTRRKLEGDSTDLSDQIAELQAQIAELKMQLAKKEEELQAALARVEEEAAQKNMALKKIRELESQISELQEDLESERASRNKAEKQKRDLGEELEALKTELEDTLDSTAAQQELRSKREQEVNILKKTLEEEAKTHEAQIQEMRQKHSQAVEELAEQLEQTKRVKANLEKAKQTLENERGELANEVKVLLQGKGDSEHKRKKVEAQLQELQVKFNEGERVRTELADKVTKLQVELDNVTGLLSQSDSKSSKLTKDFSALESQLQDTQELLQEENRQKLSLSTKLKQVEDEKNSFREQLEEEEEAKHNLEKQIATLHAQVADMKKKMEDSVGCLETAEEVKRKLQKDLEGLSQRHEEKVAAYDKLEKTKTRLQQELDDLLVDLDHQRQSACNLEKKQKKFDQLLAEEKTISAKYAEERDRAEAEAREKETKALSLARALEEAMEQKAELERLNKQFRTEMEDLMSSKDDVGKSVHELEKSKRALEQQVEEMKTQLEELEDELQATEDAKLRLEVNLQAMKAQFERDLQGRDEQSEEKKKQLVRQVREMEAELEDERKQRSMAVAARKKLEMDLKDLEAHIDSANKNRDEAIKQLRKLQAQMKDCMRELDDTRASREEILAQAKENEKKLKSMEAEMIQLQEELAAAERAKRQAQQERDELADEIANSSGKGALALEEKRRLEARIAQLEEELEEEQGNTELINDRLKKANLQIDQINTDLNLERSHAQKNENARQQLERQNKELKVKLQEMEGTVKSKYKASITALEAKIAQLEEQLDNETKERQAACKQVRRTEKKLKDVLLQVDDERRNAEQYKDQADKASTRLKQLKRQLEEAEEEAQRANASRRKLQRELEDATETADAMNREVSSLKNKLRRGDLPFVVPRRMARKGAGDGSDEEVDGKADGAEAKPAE
UniProt P05556, sequence (P05556 whole entry): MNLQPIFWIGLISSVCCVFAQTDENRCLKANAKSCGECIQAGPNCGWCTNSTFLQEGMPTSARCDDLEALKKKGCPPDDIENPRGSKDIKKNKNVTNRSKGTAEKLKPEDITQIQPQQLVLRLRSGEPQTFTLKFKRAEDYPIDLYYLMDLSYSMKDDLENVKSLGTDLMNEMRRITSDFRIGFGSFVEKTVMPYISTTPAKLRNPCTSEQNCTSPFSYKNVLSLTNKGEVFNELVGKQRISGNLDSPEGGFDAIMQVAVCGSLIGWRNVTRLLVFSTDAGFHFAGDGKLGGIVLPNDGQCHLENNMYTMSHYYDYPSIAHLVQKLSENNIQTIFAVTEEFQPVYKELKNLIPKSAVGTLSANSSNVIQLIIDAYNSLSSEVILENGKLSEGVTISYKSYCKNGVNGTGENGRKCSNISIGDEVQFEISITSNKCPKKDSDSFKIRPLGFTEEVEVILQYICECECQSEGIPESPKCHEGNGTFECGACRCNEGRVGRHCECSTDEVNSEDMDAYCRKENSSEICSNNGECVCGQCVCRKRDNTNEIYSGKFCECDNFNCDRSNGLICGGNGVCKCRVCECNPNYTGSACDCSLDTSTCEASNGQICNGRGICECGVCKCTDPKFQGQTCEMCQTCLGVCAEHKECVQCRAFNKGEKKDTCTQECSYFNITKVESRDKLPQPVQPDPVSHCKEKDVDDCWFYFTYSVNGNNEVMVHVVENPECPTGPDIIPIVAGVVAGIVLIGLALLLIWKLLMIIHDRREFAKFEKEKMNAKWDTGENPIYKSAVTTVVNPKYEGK
UniProt P29317, sequence (P29317 whole entry): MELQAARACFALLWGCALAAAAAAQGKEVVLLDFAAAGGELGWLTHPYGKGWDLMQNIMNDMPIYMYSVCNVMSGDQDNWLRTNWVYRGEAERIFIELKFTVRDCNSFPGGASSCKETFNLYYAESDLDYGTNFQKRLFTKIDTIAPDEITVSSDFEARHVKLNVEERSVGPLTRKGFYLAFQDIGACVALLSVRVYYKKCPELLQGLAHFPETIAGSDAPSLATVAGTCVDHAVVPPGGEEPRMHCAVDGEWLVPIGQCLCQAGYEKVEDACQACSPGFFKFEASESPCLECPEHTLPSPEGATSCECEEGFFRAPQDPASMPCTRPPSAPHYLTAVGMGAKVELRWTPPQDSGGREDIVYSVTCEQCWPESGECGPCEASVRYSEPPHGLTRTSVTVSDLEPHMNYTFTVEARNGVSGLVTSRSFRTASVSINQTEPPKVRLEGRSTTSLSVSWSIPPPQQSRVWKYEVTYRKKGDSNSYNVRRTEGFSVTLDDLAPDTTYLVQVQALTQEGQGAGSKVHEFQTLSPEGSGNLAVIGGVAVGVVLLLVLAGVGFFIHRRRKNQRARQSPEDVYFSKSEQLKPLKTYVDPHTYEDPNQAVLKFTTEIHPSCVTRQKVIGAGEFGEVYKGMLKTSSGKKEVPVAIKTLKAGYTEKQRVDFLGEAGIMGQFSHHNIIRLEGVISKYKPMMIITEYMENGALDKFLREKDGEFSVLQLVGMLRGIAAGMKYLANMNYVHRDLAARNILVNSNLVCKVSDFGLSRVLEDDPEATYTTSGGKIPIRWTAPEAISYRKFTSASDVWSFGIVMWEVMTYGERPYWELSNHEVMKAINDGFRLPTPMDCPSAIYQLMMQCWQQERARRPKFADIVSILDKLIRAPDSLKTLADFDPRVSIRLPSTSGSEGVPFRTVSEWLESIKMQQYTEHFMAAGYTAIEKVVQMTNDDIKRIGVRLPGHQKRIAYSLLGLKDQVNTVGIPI
UniProt P51153, sequence (P51153 whole entry): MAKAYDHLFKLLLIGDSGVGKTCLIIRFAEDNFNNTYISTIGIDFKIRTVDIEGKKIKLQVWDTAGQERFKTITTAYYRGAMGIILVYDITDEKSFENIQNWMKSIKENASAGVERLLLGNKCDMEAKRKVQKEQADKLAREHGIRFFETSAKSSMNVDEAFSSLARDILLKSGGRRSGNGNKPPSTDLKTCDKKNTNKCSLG
UniProt Q9H4F8, sequence (Q9H4F8 whole entry): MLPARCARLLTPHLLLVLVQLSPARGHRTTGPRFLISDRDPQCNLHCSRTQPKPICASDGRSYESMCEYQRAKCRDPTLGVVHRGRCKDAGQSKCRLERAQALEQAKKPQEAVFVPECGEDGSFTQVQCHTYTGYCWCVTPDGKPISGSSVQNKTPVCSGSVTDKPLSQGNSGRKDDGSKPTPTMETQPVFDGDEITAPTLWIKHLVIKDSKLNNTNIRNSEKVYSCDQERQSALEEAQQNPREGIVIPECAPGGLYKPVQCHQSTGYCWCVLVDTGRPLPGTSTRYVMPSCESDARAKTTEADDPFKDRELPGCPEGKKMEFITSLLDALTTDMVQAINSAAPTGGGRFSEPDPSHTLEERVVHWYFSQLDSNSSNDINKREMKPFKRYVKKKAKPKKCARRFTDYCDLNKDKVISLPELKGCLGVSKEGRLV
UniProt Q13442, sequence (Q13442 whole entry): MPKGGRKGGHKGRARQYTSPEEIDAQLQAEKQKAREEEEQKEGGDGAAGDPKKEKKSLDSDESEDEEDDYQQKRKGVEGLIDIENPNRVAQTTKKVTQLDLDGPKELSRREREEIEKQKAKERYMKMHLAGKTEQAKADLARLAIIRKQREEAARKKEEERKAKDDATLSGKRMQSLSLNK
UniProt P62937, sequence (P62937 whole entry, looked up): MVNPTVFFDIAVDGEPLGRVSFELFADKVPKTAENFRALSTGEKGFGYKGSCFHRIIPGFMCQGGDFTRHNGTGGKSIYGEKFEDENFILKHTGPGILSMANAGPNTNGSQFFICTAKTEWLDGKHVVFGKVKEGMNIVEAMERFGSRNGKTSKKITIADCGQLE
UniProt Q99497, sequence (Q99497 whole entry): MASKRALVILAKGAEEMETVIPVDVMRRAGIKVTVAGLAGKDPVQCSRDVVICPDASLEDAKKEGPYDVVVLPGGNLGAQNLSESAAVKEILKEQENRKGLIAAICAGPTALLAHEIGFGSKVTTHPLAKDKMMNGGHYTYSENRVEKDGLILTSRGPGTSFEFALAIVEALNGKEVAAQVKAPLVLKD

Target	lysine labeling ratio R10:1
CCT3 (lysine site: K78) (UniProt P49368)	4.07
VIM (lysine site: K188) (UniProt P08670)	11.1
XRCC6 (lysine site: K317) (UniProt P12956)	3.53
PARK7 (lysine site: K148) (UniProt Q99497)	3.31
STS (lysine site: K368) (UniProt P08842)	1.48 (active)
UniProt Q9NYU2 (lysine site: K356)	1.45 (active)
PPIA (lysine site: K49) (UniProt P62937)	3.03
OSBPL5 (lysine site: K446) (UniProt Q9H0X9)	1.7 (active)
RPS5 (lysine site: K47) (UniProt P46782)	1.01 (active)
ITGB1 (lysine site: K90) (UniProt P05556)	3.53
PLOD2 (lysine site: K89) (UniProt O00469)	1.37 (active)
UniProt P55285 (lysine site: K121)	4.12
EGFR (lysine site: K226) (UniProt P00533)	11
MYH9 (lysine site: K1219) (UniProt P35579)	2.49
ITGA1 (lysine site: K711) (UniProt P56199)	3.16
KIRREL (lysine site: K67) (UniProt Q96J84)	0.92 (active)
UniProt Q00341 (lysine site: K494)	2.15
EPHA2 (lysine site: K468) (UniProt P29317)	3.11
FRAS1 (lysine site: K1158) (UniProt Q86XX4)	1.34 (active)
PDAP1 (lysine site: K181) (UniProt Q13442)	1.83 (active)

Target	lysine labeling ratio R10:1
GPC1 (lysine site: K338) (UniProt P35052)	7.36
CD63 (lysine site: K110) (UniProt P08962)	5.07
CLTC (lysine site: K1516) (UniProt Q00610)	1.45 (active)
FKBP4 (lysine site: K354) (UniProt Q02790)	1.51 (active)
HSPA9 (lysine site: K106) (UniProt P38646)	6.72
MYH9 (lysine site: K835) (UniProt P35579)	8.12
FZD1 (lysine site: K273) (UniProt Q9UP38)	4.28
TCP1 (lysine site: K126) (UniProt P17987)	2.14
NOTCH1 (lysine site: K1607) (UniProt P46531)	6.4
FZD6 (lysine site: K149) (UniProt O60353)	0.883 (active)
GALNT7 (lysine site: K648) (UniProt Q86SF2)	1.92 (active)
SMOC1 (lysine site: K299) (UniProt Q9H4F8)	4.95
MYO1C (lysine site: K667) (UniProt O00159)	2.86
RAB13 (lysine site: K107) (UniProt P51153)	0.523 (active)
ITGAV (lysine site: K533) (UniProt P06756)	1.58 (active)
UniProt P60866 (lysine site: K67)	2
UniProt Q9NYQ6 (lysine site: K324)	0.873 (active)
NUMA1 (lysine site: K891) (UniProt Q14980)	1.87 (active)
RUVBL1 (lysine site: K182) (UniProt Q9Y265)	0.748 (active)
RPL28 (lysine site: K135) (UniProt P46779)	3.84
